Holding throughout (experiment): pooled miR-30 sensor sort-seq; sequence = guide strand
What all share (conditions): shRNA

The target of assay [1] is MIP.
The target in assay [2] is MIER1.
Assay [3] addresses MIS12.
Assay [4] concerns the target MIOX.
For assay [5], the target named is MKNK2.
Assay [6] deals with MLL.
Assay [7] has as its target MMADHC.

Among the data in the OligoGym collection are sensor-assay potency score (higher = more potent) values, retold here.
Further: reference of the scale not given here.

TGAGTGCTAGGTTTCCTCGGAC yielded a sensor-assay potency score (higher = more potent) in assay [1] of -0.712.

As to TAGTCGAACAGTACTACCATAA, the sensor-assay potency score (higher = more potent) in assay [2] is -1.32.

With TTAATCTTCTCAATGCTTCTTC, the sensor-assay potency score (higher = more potent) in assay [2] is 0.934.

On to TAATGTTCTGTAGTTTTCTGGA, for which the sensor-assay potency score (higher = more potent) in assay [3] is -0.154.

The sequence TTCGTCTAGAAGACGATCCATG gave a sensor-assay potency score (higher = more potent) in assay [2] of -1.5.

In assay [4], TGCATGAGCTTGTAGGTGGTGA showed a sensor-assay potency score (higher = more potent) of -0.613.

Turning to TTGAGTGCTAGGTTTCCTCGGA, the sensor-assay potency score (higher = more potent) in assay [1] is -0.0163.

For TACATCCCGAGCTCTGTGCTGT, in assay [4], the sensor-assay potency score (higher = more potent) was -0.811.

Sequence TCCATGACTGTCATTTTCTTGT displayed a sensor-assay potency score (higher = more potent) in assay [4] of -1.1.

For TTGTCCATTGGAGACATCGGGT, in assay [1], the sensor-assay potency score (higher = more potent) is -0.903.

TTGGTGTAGAGGTCGAACTTGT showed a sensor-assay potency score (higher = more potent) in assay [4] of -0.568.

TATAATCTTCATCTTCTTCAGA: in assay [2], the sensor-assay potency score (higher = more potent) was -0.137.

As to TCGTATGTGGCAAAGATGCAGA, in assay [1], the sensor-assay potency score (higher = more potent) is -0.993.

As for TGAGGACAGACAGTCTCTCAGA, the sensor-assay potency score (higher = more potent) in assay [1] was -1.25.

For the sequence TATAATCACTTTATCTTCTGGT, in assay [2], the sensor-assay potency score (higher = more potent) came out at 0.758.

TCAGAAATACTCTTGAGCCGGG: in assay [1], the sensor-assay potency score (higher = more potent) is 0.442.

For the sequence TAACGCTATACAGCACAGCGGC, the sensor-assay potency score (higher = more potent) in assay [1] is -1.18.

With AATTTCTACACTCTTCCTCTGT, the sensor-assay potency score (higher = more potent) in assay [2] worked out at 0.0886.

Regarding TTGGGGAAATCTACGTCCGGGT, the sensor-assay potency score (higher = more potent) in assay [4] was -0.845.

In assay [4], TGTGCTGTATCGAGGATCCTGG registered a sensor-assay potency score (higher = more potent) of -0.757.

Take TTGGTTTGAACAGTCACTGGTA: in assay [3], the sensor-assay potency score (higher = more potent) was found to be 0.981.

Take TACTGTTTGATGCAGTTGGGGG: the sensor-assay potency score (higher = more potent) in assay [2] was -0.856.

In assay [1], TAGGTTTCCTCGGACAGCAGGT registered a sensor-assay potency score (higher = more potent) of -0.243.

For ATCATCAAAATCATGAACCAGC, the sensor-assay potency score (higher = more potent) in assay [2] was -0.377.

TCTGGGTCCACATCAGGTCGGT gave a sensor-assay potency score (higher = more potent) in assay [4] of -0.363.

Take TGTCCATTGGAGACATCGGGTT: in assay [1], the sensor-assay potency score (higher = more potent) was -1.24.

TTCTTCTTTCCAAATCGTGTTT showed a sensor-assay potency score (higher = more potent) in assay [2] of -0.957.

As to TTTTCTTGTAGGAGAAGCCCCC, in assay [4], the sensor-assay potency score (higher = more potent) is -0.0971.

On to TCTCTCAGAAATACTCTTGAGC, for which, in assay [1], the sensor-assay potency score (higher = more potent) was -0.614.

Regarding TTGTGATGGATCATCATTGGAA, the sensor-assay potency score (higher = more potent) in assay [2] was -0.466.

In assay [3], TCTCCTTACATTTATCTTCAGG returned a sensor-assay potency score (higher = more potent) of -1.19.

In turn, TTGTAGGTGGTGAAGACACGGT gave a sensor-assay potency score (higher = more potent) in assay [4] of -0.626.

For the sequence TTATCTTCTGGTAAGTACTCAG, in assay [2], the sensor-assay potency score (higher = more potent) is -0.171.

In assay [3], TTAGTACATAATTCAGTCTTGT showed a sensor-assay potency score (higher = more potent) of -0.329.

TCGAACTTGTTGAACTCCCGCA: the sensor-assay potency score (higher = more potent) in assay [4] is -0.101.

TTAATATTTCACCTGGTCCATT: the sensor-assay potency score (higher = more potent) in assay [2] was -1.02.

TTGTTAAACTTCATCACCTGGT yielded a sensor-assay potency score (higher = more potent) in assay [4] of -0.0605.

Consider TTCCTCTGCAGGACCATGGGAG, for which the sensor-assay potency score (higher = more potent) in assay [5] is -0.448.

With TAAGACATGATCAACTACTTTG, in assay [6], the sensor-assay potency score (higher = more potent) was -0.602.

Sequence TTGAAATGCAATGTAGATCCGA yielded a sensor-assay potency score (higher = more potent) in assay [3] of 0.852.

Sequence TTTGTTATGCAGAAAGTCCAAG registered a sensor-assay potency score (higher = more potent) in assay [5] of -0.811.

For the sequence TTACTCTTCTCAATCTTGCAGA, the sensor-assay potency score (higher = more potent) in assay [6] is 0.352.

TGATGCAGGTCTGCACTCGGGC registered a sensor-assay potency score (higher = more potent) in assay [5] of -1.01.

Turning to TAATTCTGCAAGAAGGGCCTGC, in assay [3], the sensor-assay potency score (higher = more potent) amounted to 0.0971.

With TTTCTTGTTCAACAGGTGCATC, in assay [7], the sensor-assay potency score (higher = more potent) was -1.26.

In assay [5], TAGATGCTAGCCTCCTCGCTGA came in with a sensor-assay potency score (higher = more potent) of -0.602.

As to TAATTTCTTGTTCAACAGGTGC, the sensor-assay potency score (higher = more potent) in assay [7] is -0.82.

On to TTCTTCACTCCAAACAGTCATA, for which, in assay [7], the sensor-assay potency score (higher = more potent) was -1.24.

Regarding TTGTTTAAGACTCTTACTCTTC, the sensor-assay potency score (higher = more potent) in assay [6] is -0.426.

In turn, TTGAGTTTGATGCCGCTGCCCA yielded a sensor-assay potency score (higher = more potent) in assay [5] of -0.98.

In the case of TATGATTCTACTTTTTGACAGG, the sensor-assay potency score (higher = more potent) in assay [3] is -0.668.

TTTGCTTAGAACTATTGCCATT displayed a sensor-assay potency score (higher = more potent) in assay [6] of -1.46.

TTTGCCATTAGCTACTTCTGGA displayed a sensor-assay potency score (higher = more potent) in assay [7] of -0.35.

Regarding TCGGTGTAGACTCTAATCGGGC, in assay [6], the sensor-assay potency score (higher = more potent) is -1.36.

As for ATCAGCTCTAGGACGTTCCTGT, the sensor-assay potency score (higher = more potent) in assay [5] is -0.0446.

With TGAGGTGACAATCAAAACCTAT, in assay [7], the sensor-assay potency score (higher = more potent) is -0.635.

Consider TAGATCCGAAGCATGCACGTTT, for which the sensor-assay potency score (higher = more potent) in assay [3] is 0.233.

In assay [6], TATCTCTGGAACTAGATCCCAT yielded a sensor-assay potency score (higher = more potent) of 0.126.

TGAAATGCAATGTAGATCCGAA returned a sensor-assay potency score (higher = more potent) in assay [3] of 0.0164.

In assay [5], TTGATGCAGGTCTGCACTCGGG returned a sensor-assay potency score (higher = more potent) of -1.43.
